Nrf2 activator: activates Nrf2 signaling. AREc32 ARE-luciferase reporter (MCF7-derived line), luminescence, 24 h. Potency, µM (series often up to 46.1 µM), without a hit: at the top dose activation, actives largely listed as activators. 410,000 tested, 0.31% active. AID 624171; also: % of control where 0% means no effect; nearly all actives have a fitted effect of over 65% in size
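AREc32 cells carrying an ARE-driven firefly luciferase reporter were seeded at 1000 cells/well in OPTI-MEM with 5% FBS, then exposed to compound for 24 hr at 37 deg C. Luminescence was read with Steady-Glo after 30 min at RT.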
ATXN2 expr inh: inhibitors of ATXN2 expression. HEK-293 ATXN2-luciferase reporter, luminescence, 24 h. Potency, µM (titrated, usually from 57 µM), inactives show top-dose activity change, negative = inhibition, actives largely listed as inhibitors. 360,000 tested, 0.72% active. AID 1745845; also: % is scaled to controls: 0 for no effect and ±100 for the full control effect; nearly all actives have a fitted effect of over 55% in size
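qHTS (up to 57 uM final) was run with 24 h compound exposure of reporter cells at 37 °C. Each well was multiplexed: SteadyGlo luminescence measured ATXN2-luciferase expression after a fluorogenic Gly-Phe-AFC viability readout (25 uM final).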
Nrf2 inh: blocks Nrf2 signaling. A549 ARE-Fluc reporter, luciferase luminescence, 18-24 h. Potency, µM (top dose mostly 46 µM), for the others: top-dose activity change, negative = inhibition, hits mostly inhibitors. 360,000 tested, 2.1% active. AID 504444; also: % is scaled to controls: 0 for no effect and ±100 for the full control effect; nearly all actives have a fitted effect of over 60% in size
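A549 ARE_Fluc cells (5000/well, 5% FBS OPTI-MEM) pre-incubated 2 h, then treated with compounds 18-24 h at 37C/5% CO2 in concentration-response. CellTiter-Fluor viability read first; BugLite luciferase luminescence after 15 min at room temperature gives Nrf2 activity.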
ATXN viability: viability counter-screen for ATXN expression inhibitors | S2 cells (HEK-293 line with an ATXN2-luciferase reporter) viability, CellTiter-Fluor protease fluorescence, 24 h | Potency, µM (top dose mostly 56.7 µM), hits mostly cytotoxic | 400,000 tested, 0.49% active | AID 651635; also: nearly all actives have a fitted effect of over 40% in size
A549 tox: kills or reduces viability of A549 cells in Nrf2 counter-screen; A549 ARE-Fluc cells, CellTiter-Fluor viability, 18-24 h; Potency, µM (titrated, usually from 46 µM), for the others: top-dose activity change, negative = cytotoxicity, usual class: inhibitors; 390,000 tested, 0.16% active; also: % is scaled to controls: 0 for no effect and ±100 for the full control effect
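A549 ARE_Fluc cells in 5% FBS OPTI-MEM were exposed to compounds in concentration-response for 18-24 h at 37 deg C. Viability was read by CellTiter-Fluor fluorescence (Ex 405/Em 525) after 30 min, before the luciferase read.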
Active calls of the source: *; i = inactive; ? = inconclusive; nt = no result shown; ! = a repeat was not active; [ ] = dose if it differs, or a comment. Most compounds without a hit are left out; they make up all but 2.9% or so of the library. Calls follow the shape of the dose curve; as a rule, active = well fitted curve in the direction sought with a large enough effect; inconclusive = small, poorly fitted or top-dose-only effect, or another doubt; inactive = no such curve, though single readings can be large; an effect the other way counts as inactive or inconclusive. Potency is read from the fitted curve at half-maximal effect.

SMILES	Nrf2 activator	ATXN2 expr inh	Nrf2 inh	ATXN viability	A549 tox
Cc1ccc(S(=O)(=O)N2CCN(C(=O)c3cc4c(C)nn(-c5ccccc5C)c4s3)CC2)cc1	0.5%	-10.4%	?	i	-4.6%
CSc1cccc(Nc2cc(C(=O)NC3CCCCC3)c3ccccc3n2)c1	3.6%	-6.4%	12.4%	i	12.0%
O=C(CCS(=O)(=O)c1cccc2nonc12)Nc1cccc(F)c1	4.7%	-11.0%	7.9%[9.27 µM]	i	-9.3%
O=C(CCl)Nc1cccc2ncccc12	?	-36.7%	16.4µM*	nt	23.1µM*
N#Cc1c(N2CCN(C(=O)c3ccco3)CC2)nc(-c2ccccc2)c2c1CCCC2	3.9%	?	18.4µM*	?	?
COc1ccc(NC(=O)Cn2nnc(-c3ccccc3NC(=O)c3cccs3)n2)cc1	-0.7%	?	18.4µM*	?	-14.2%
O=C(Nc1nc(-c2cccs2)c(C(=O)C(F)(F)F)s1)c1ccccc1	0.2%	?	20.6µM*	?	-19.5%
COCC(=O)OCC(=O)N1N=C(c2ccc(Cl)cc2)CC1c1ccco1 (stereo not drawn)	2.5%	-13.6%	-0.8%	i	-0.5%
Cc1ccc(-n2nc3c(=O)n(C(C)C(=O)NCc4ccc(Cl)cc4)nc(C)c3c2C)cc1 (stereo not drawn)	2.2%	-37.8%	10.3µM*	i	-19.4%
C(=N\NC1=Nc2cccc3cccc1c23)/c1ccccn1	?	nt	21.9%	?	?
COc1ccc(-c2nc3sc(CCNC(=O)Cc4ccc(Cl)cc4)c(C)n3n2)cc1	0.0%	nt	nt	nt	-11.0%
CC(O)CNc1nc2c(c(=O)n(C)c(=O)n2C)n1Cc1cccc(Br)c1 (stereo not drawn)	0.7%	0.9%	16.4µM*	i	-12.8%
CCOC(=O)COc1ccc(S(=O)(=O)NCc2ccncc2)cc1	-0.8%	-26.8%	?	i	-4.3%
COc1ccc(C(=O)Nc2ccc(C(=O)Nc3cccc(C)c3)cc2)cc1	-0.1%	?	-5.2%	10µM*	-6.9%
COc1ccc(-n2c(C)nc3c(cnn3-c3ccc(Cl)cc3)c2=O)cc1	0.0%	-3.3%	?	?	-18.6%
COc1ccc(NC(=O)CSc2nc(-c3cccs3)cc(C(F)(F)F)n2)cc1OC	-0.7%	-22.8%	nt	i	-14.0%
O=c1oc(Cl)c(Cl)c2ccccc12	0.0%	5.8%	-13.4%	i	0.1%
O=C(Nc1nc(-c2ccc(Cl)cc2)cs1)c1cccnc1	0.3%	-16.8%	?	i	-0.5%
CCOC(=O)N1CCN(C(=O)COc2ccc(S(=O)(=O)NCc3ccccc3)cc2)CC1	-0.5%	nt	18.4µM*	nt	-18.3%
CC1CC(C)CN(c2ccc([N+](=O)[O-])nc2)C1 (stereo not drawn)	-0.5%	-3.5%	-15.4%	11.9µM*	?
COc1cc(NC(C)CCCN)c2ncccc2c1 (stereo not drawn)	-3.0%	?	-16.4%	12.6µM*!	-5.4%
CC1CC(C)CN(CCCNS(=O)(=O)c2ccc3c(c2)CCN3C(=O)C2CC2)C1 (stereo not drawn)	-0.3%	10.3%	7.4%	i	3.0%
COc1cc(NCCCCCCCN)c2ncccc2c1	-0.6%	-25.5%	-18.5%	i	-4.2%
Nc1ncnc2c1c(-c1cccc(OCc3ccccc3)c1)cn2C1CC(CN2CCCC2)C1 (stereo not drawn)	nt	30.6µM*	nt	nt	nt
O=C1CCCc2cc(S(=O)(=O)N3CCCC(C(=O)NCc4ccc(Cl)cc4)C3)ccc2N1 (stereo not drawn)	-0.2%	-23.2%	?	i	2.5%
SMILES	Nrf2 activator	ATXN2 expr inh	Nrf2 inh	ATXN viability	A549 tox
COc1ccc2c(c1)Cc1sc(NC(=O)c3cccc(C)c3)nc1-2	2.2%	nt	20.6µM*	nt	-12.7%
C(=NNc1ccc2ccccc2n1)c1ccccn1	-1.9%	-78.3%	nt	2µM*	nt
CC(C)c1ccc(CNc2nc(NCC3CC3)nc3ccsc23)cc1	-0.3%[9.22 µM]	?	nt	nt	nt
Cc1ccc(NC(=O)CSc2ncc3c(n2)-c2ccc(Cl)cc2N(C)S3(=O)=O)cc1F	1.1%	1.0%	?	i	-1.9%
O=C(O)c1cccc(NC(=O)c2ccc(CN3C(=O)c4ccccc4C3=O)cc2)c1	0.6%	0.6%	-1.7%	i	1.0%
COc1ccccc1CNC(=O)C1CCN(S(=O)(=O)c2cccc3nonc23)CC1	-0.6%	-29.0%	8.3%	i	1.3%
CCC1CCCCN1S(=O)(=O)c1ccc2[nH]c(=O)ccc2c1 (stereo not drawn)	4.3%	-12.0%	-12.7%	i	-2.9%
CN(C)C(=O)CSc1nnc(-c2cccs2)n1-c1ccccc1	0.2%	-4.8%	0.1%	i	-6.0%
COc1cc(CNCCc2ccccc2)cc(Br)c1OCC(=O)Nc1ccccc1C	-3.7%	nt	1.9%	28.2µM*	-8.9%
O=C(N/N=C/c1cc(Cl)ccc1O)C(=O)Nc1ccccc1OC(F)(F)C(F)F	-0.3%	12.6µM*	?	i	9.5%
CCC(=O)N1CCc2cc(S(=O)(=O)CCC(=O)N3CCN(c4cccc(Cl)c4)CC3)ccc21	0.9%	-8.5%	23.1µM*	?	-2.5%
CCc1ccc(-c2nnn(CCC#N)n2)cc1	1.5%	33.9%	?	i	-10.7%
CCN(CC)CCNC(=S)Nc1ccc2nc(N3CCCC3)cc(C)c2c1	9.0%	?	1.5%	i	5.8µM*
O=C(c1ccc(Cn2c(=O)[nH]c3ccccc3c2=O)cc1)N1CCN(c2ccccn2)CC1	-0.9%	-19.1%	?	i	-0.8%
O=C(NNC(=O)c1sc2cccc(Cl)c2c1Cl)NC1CCCCC1	-0.6%	-0.7%	9.2µM*	i	-12.0%
CC[C@]12c3[nH]c4cc(CCC(=O)N(C)C)ccc4c3CCN1C(=O)[C@@H](CC(=O)NC/C=C(\C)CCC=C(C)C)C[C@@H]2C(=O)N1CCN(C(=O)C2CC2)CC1	7.5%	-21.7%	-27.1%	?	-12.5%
Cc1cccc(C)c1OCc1cc(C(=O)N2CCC(c3ccncc3)CC2)no1	3.1%	-11.7%	2.7%	i	-8.0%
Cc1ccc(C(=O)COc2nc(C)cc(C)c2C#N)cc1	0.2%	-0.6%	-29.6%	i	-17.9%
COC(=O)C(C)Sc1ccc2nnc(CCNS(=O)(=O)c3ccccc3)n2n1 (stereo not drawn)	-0.1%	nt	-9.1%	i	-2.3%
O=C(NCC(c1ccco1)N1CCN(c2ccccc2F)CC1)C1CCCCC1 (stereo not drawn)	-0.3%	4.1%	-23.6%	i	0.2%
COC(=O)c1cc(S(=O)(=O)NCc2ccc(Br)cc2)c[nH]1	-0.5%	nt	0.0%	i	-3.5%
